# Data published in PubChem BioAssay AID1851 (National Center for Advancing Translational Sciences (NCATS), 2009).
# About 5,100 (32%) of roughly 16,000 compounds were called active. Inconclusive results (about 25%) are left out. The list shows a part of the results. Values without a mark were called inactive. Calls follow the shape of the dose curve; as a rule, active = well fitted curve in the direction sought with a large enough effect; inconclusive = small, poorly fitted or top-dose-only effect, or effect the other way; inactive = no such curve, though single readings can be large or run the other way.
# Biological target: Cytochrome P450 3A4 (Homo sapiens) (UniProt P08684)
# Sequence (P08684 whole entry, looked up): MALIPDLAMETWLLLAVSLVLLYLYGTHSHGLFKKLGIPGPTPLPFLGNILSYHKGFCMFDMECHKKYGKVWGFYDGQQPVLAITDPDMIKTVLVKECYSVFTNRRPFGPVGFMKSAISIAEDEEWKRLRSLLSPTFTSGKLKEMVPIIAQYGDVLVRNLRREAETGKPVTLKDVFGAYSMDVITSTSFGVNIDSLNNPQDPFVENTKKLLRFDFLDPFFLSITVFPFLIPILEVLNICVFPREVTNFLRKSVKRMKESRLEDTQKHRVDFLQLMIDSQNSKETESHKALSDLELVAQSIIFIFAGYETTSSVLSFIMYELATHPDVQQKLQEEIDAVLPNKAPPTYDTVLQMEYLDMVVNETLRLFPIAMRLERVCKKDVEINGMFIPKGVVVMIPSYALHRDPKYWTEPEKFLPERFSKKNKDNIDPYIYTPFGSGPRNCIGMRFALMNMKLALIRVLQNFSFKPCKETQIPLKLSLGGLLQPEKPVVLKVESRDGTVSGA
# Assay: Cytochrome panel assay with activity outcomes
# Settings: recombinant CYP, pro-luciferin dealkylation, luminescence, p450-cyp3a4; series mostly up to 57.1 µM; activity, negative = inhibition: at the top concentration
# % is scaled to controls: 0 for no effect and ±100 for the full control effect.
Compound,AC50,"activity, negative = inhibition"
CC(=O)Nc1nnc(S(N)(=O)=O)s1,–,-10.2% [at 25.6 µM]
COc1ncnc(NS(=O)(=O)c2ccc(N)cc2)c1OC,–,-8.96% [at 25.6 µM]
Cc1ccc(C(=O)Nc2cccc(-c3cnc4ccccc4n3)c2)cc1,2.24 µM (active),–
O=C(O)[C@H](/C=C\c1ccccc1)c1ccccc1,–,-11.9% [at 11.4 µM]
COC(=O)C1CC1C(NC(=O)[C@H]1CCCCN1)c1ccccc1 (stereo not given in full),10 µM (active),–
O=C(Nc1ccc2c(c1)OCCO2)C1CCN(C(=O)c2ccccc2)CC1,–,21.8%
Cc1cccc(OCCSCc2nc3ccccc3[nH]2)c1,7.08 µM (active),–
Cc1ccc(Cl)cc1-n1c(=O)cc(N2CC(C)OC(C)C2)[nH]c1=O (stereo not given),–,-17%
O=C(c1cnccn1)N1CCC[C@@]2(CCN(c3ccccc3)C2)C1,7.94 µM (active),–
Cn1c(=O)cc(SCC(=O)NCCN2CCN(c3ccccc3F)CC2)c2cc(Cl)ccc21,14.1 µM (active),–
Cc1ccc(N2CCN(CCC(=O)O)CC2)cc1,–,-4.63% [at 11.4 µM]
CCOC(=O)Cc1csc(NC(=O)c2ccc(Cl)nc2)n1,14.1 µM (active),–
Nc1ccccc1CCCC(=O)O,–,0.683% [at 11.4 µM]
O=C(c1ccc([N+](=O)[O-])cc1)n1nc(-c2ccccc2)nc1NCc1ccccc1,–,13.6% [at 2.29 µM]
CNC(=O)c1sc(SC)cc1-c1ccc(Cl)cc1,–,-8.38%
N=C(N)SCCc1cnc[nH]1,15.8 µM (active),–
CNc1ccc(Br)cc(C(=O)/C=C/c2ccc3c(c2)OCO3)c1=O,11.2 µM (active),–
O=C(CCNC(=O)Cn1cnc2ccccc2c1=O)NCC1COc2ccccc2O1 (stereo not given),–,5.27% [at 2.29 µM]
CCCCN1CCC(n2c(=O)[nH]c3ccccc32)CC1,–,-14.6%
CCC1CC2CC(NC(C)=O)C1C2 (stereo not given),–,0.468% [at 2.29 µM]
COc1ccc(C(C(=O)NC2CCCCC2)N(C(=O)CCCC(=O)Nc2ccccn2)c2ccc3c(c2)OCCO3)cc1 (stereo not given),1.26 µM (active),–
O=C(Nc1cccc(C(F)(F)F)c1)c1ccc(Cn2cc(Br)cn2)o1,–,-0.795% [at 2.29 µM]
CN(C)Cc1ccccc1-c1nc(NC2CC2)c2ccccc2n1,15.8 µM (active),–
O=C(NC1CCCCC1)C(Cc1ccccc1)N1C(=O)C2C3CCC(C3)C2C1=O (stereo not given),8.91 µM (active),–
O=C(O)CCC(=O)N1CCOc2ccc(Cl)cc21,–,4.52%

Compound,AC50,"activity, negative = inhibition"
COc1cccc(Sc2cc(N3CCOCC3)nc(-c3ccccc3)n2)c1,0.794 µM (active),–
CCN1CCN(C(c2ccccn2)c2c(NC(=O)c3ccccc3)sc(C)c2C)CC1 (stereo not given),8.91 µM (active),–
CC(C)NC(=O)N1CC[C@@]2(CCCN(C(=O)c3cc(C(F)(F)F)cc(C(F)(F)F)c3)C2)C1,15.8 µM (active),–
CC(=O)NCCc1c(Cc2ccccc2)[nH]c2ccccc12,7.94 µM (active),–
O=C(O)c1nnsc1-c1csnn1,–,-19.7% [at 11.4 µM]
Cc1ccnc(NCn2nnc3ccccc32)c1,–,-7.54%
N#Cc1cccc(-c2cncnc2NCc2ccccc2)c1,1.26 µM (active),–
CC(CO)(CO)N=Cc1cc(I)cc(I)c1O,–,-15.2% [at 11.4 µM]
CCOC(=O)C1=C(COc2ccc(F)cc2Cl)NC(=O)NC1c1cc(C)ccc1C (stereo not given),6.31 µM (active),–
CCOCCCN1CC(C(=O)NCCc2ccc(C)cc2)CC1=O (stereo not given),15.8 µM (active),–
O=C(NCCCN1CCOCC1)c1cc(C(=O)C2CC2)c[nH]1,–,-2.72%
CCNC(=S)N1CCC(NC(=O)C2CCCCC2)CC1,14.1 µM (active),–
O=C(O)CCCCCNC(=O)c1ccncc1,–,-1.26%
Cc1nn2c([nH]c(=O)c3ccccc32)c1C=O,–,3.01%
CCOC(=O)c1c(NC(=O)c2c(C)noc2C)sc2c1CCCCC2,–,-8.22%
NC(=O)C1CCN(C(=O)OCc2ccccc2)CC1,–,-2.06%
Cn1c([N+](=O)[O-])cnc1CN1CCN(CCO)CC1,–,-14.7% [at 11.4 µM]
Cc1noc(C)c1-c1ccc2ncnc(NCc3cccnc3)c2c1,2.51 µM (active),–
CC(=NCC(=O)O)c1ccccc1,–,-4.83% [at 11.4 µM]
COc1ccc(NC(=O)C2CC(=O)NC3=C2C(=O)CC(C)(C)C3)cc1 (stereo not given),–,-22.9%
CSc1cccc(NC(=O)c2ccc(Cl)nc2)c1,–,-25.5%
O=C(CSc1nc2ccccc2o1)N1c2ccccc2Sc2ccc(Cl)cc21,8.91 µM (active),–
Cn1c[n+](C)cc1/C=N/O,–,-10.6%
COC(=O)N1CCC2(CC1)CN(C(=O)Nc1ccccc1)C2,–,-1.42%
COC(=O)[C@@]1(Cc2ccc(OC)cc2)[C@H]2c3cc(C(=O)N4CCCC4)n(CCc4c[nH]c5ccc(O)cc45)c3C[C@H]2CN1C(=O)c1ccccc1,1.58 µM (active),–

Compound,AC50,"activity, negative = inhibition"
C[C@@H](N)[C@@H](C)Cc1ccccc1,–,-8.05% [at 11.4 µM]
O=C(NCCc1ccccc1)N1c2ccccc2Sc2ccccc21,14.1 µM (active),–
COCCNc1nc(-c2ccccc2C(F)(F)F)nc2ccccc12,12.6 µM (active),–
Cc1ccc(=O)n(-c2ccccc2)c1,–,-17.9%
COc1ccc(/C=C/C(=O)NCc2cn(C)nc2C)cc1COc1ccc(Br)cc1,3.16 µM (active),–
Nc1nc(-c2cccnc2)cc(-c2cc(-c3cccnc3)nc(N)n2)n1,–,-3.62% [at 11.4 µM]
CCNc1ncc2nc(C)c(=O)n(C[C@H]3CCCO3)c2n1,–,-10.9%
COc1ccccc1-c1nccc(NCc2ccccc2)n1,15.8 µM (active),–
O=Nc1c(O)n(Cc2ccc(Cl)cc2)c2ccccc12,17.8 µM (active),–
COc1ccc(NC(=O)c2cc3n(n2)C(C(F)(F)F)CC(c2ccc4c(c2)OCO4)N3)cc1OC (stereo not given),–,-24.1%
CC(=O)c1cc(C#N)c(Oc2ccc(F)cc2)nc1C,–,-27.3%
O=C(O)c1c2ccccc2cc2ccccc12,–,0.0487%
c1ccc(CCN2CCN=C2Cc2ccccc2)cc1,–,7.9% [at 11.4 µM]
Cc1ccc(C(=O)NCCCN2CCOCC2)cc1N1CCCC1=O,–,15.8%
CC(CO)(CO)Nc1ncnc2ccccc12,–,4.84% [at 11.4 µM]
O=C(O)CN=C1NC2(CCCC2)Cc2ccccc21,–,1.63%
CC(=O)NCCNc1nc(-c2ccc3c(c2)OCO3)nc2ccccc12,3.98 µM (active),–
O=C(Nc1cccc(-c2nc3ncccc3o2)c1)c1sc2cc(Cl)ccc2c1Cl,inactive,–
Cc1ccc(Sc2c([N+](=O)[O-])ncn2C)cc1,–,11.7% [at 2.29 µM]
COC(=O)c1c(-c2cc(OC)c(OC)c(OC)c2)c2ccnc(OCc3ncccn3)c2c(=O)n1Cc1ccnc(C)c1,15.8 µM (active),–
CCc1ccc(OCC(=O)OC2CCS(=O)(=O)C2)cc1 (stereo not given),–,9.21%
N#C/C(=C\c1cn[nH]c1-c1ccccc1)C(=O)NC1CCCCCC1,7.08 µM (active),–
CCn1c(-c2ccc(N(C)C)cc2)nc2ccccc21,10 µM (active),–
NCCS(=O)O,inactive,–
C[C@@H](C(=O)NCc1ccc(S(C)(=O)=O)cc1)[C@@H]1C[C@@]1(C)[C@@H](NC(=O)OCc1ccccc1)c1ccccc1,1 µM (active),–

Compound,AC50,"activity, negative = inhibition"
CC1CN(C(=O)COc2ncnc3ccccc23)CC(C)O1 (stereo not given),–,-15.3%
Cc1nc2ccccc2n1CC(=O)N/N=C\c1ccccn1,–,-14.7%
CCn1c(-c2ccccc2Cl)nn(CC(=O)Nc2ccccc2OC)c1=S,12.6 µM (active),–
COc1ccc(N(C(=O)COc2ccccc2OC)S(=O)(=O)c2ccc(C)cc2)cc1,25.1 µM (active),–
CC(=O)c1cc(NC(=O)c2ccccc2)c(=O)oc1/C=C/N(C)C,25.1 µM (active),–
COc1ccc2sc3ccccc3c(=O)c2c1OC,17.8 µM (active),–
CCCS(=O)(=O)N1CCCC(C(=O)NCCCOC(C)C)C1 (stereo not given),–,-4.73%
CC(C)CN1CCCC2(CCN(C(=O)c3cnccn3)CC2)C1,25.1 µM (active),–
CNS(=O)(=O)c1ccccc1C(=N)c1ccccc1,–,-6.85% [at 11.4 µM]
O=C1COc2ccc(OCc3ccc(F)cc3)cc21,–,3%
CCOc1ccc(S(=O)(=O)NCc2ccc(F)cc2)c2cccnc12,15.8 µM (active),–
Cn1c(SCC(=O)N/N=C/C=C\c2ccco2)nc2ccccc21,–,9.61% [at 2.29 µM]
CCCCCCCCOC1OC(CO)C(O)C(O)C1NC(C)=O (stereo not given),–,-7.28%
O=S1(=O)C=C(SCc2cccc(Cl)c2)Nc2ccccc21,2 µM (active),–
C[N+](C)(C)CCCSc1nc2ccccc2[nH]1,–,4.86% [at 11.4 µM]
CN(C)S(=O)(=O)Oc1cccc(C(=O)Nc2ccc(Cl)c(Cl)c2)c1,25.1 µM (active),–
Cc1nn(C(C)C(=O)Nc2ccc(Cl)cn2)c(C)c1[N+](=O)[O-] (stereo not given),15.8 µM (active),–
Cc1nc(S(=O)(=O)c2cccc(Cl)c2)nc2c1CCC2,–,18.2% [at 2.29 µM]
C=CC1=C(C)C2=Cc3c(C=C)c(C)c4[n]3[Sn+2][n]3c(c(C)c(CCC(=O)O)c3=CC3=NC(=C4)C(C)=C3CCC(=O)O)=CC1=N2,–,-13.5%
C[C@@]1(C(NC(=O)Cc2ccc(C(F)(F)F)cc2)c2ccc(-c3ccccc3)cc2)C[C@H]1C1CCCCC1 (stereo not given in full),–,-18.1%
CC1(C)CC(=O)C(CCCN2C(=O)c3ccccc3C2=O)C(=O)C1,–,-15.9%
O=C(O)CSCNC(=O)CC12CC3CC(CC(C3)C1)C2,0.224 µM (active),–
Cc1n[nH]c(C)c1S(=O)(=O)N1CCOCC1,–,-6.35%
NC(N)=Nc1ccc(Cl)cc1,–,-4.16%
CCCCC(=O)Nc1sc2c(c1C(=O)OCC)CCC(C=O)=C2Cl,15.8 µM (active),–
